Experimental data as given in PubChem BioAssay AID1006 (Sanford-Burnham Center for Chemical Genomics, 2008).
Where “and” joins values, the source holds several entries; their conditions need not be identical. Equal values may be shown once. Hit rate of the full screen: of about 200,000 compounds, about 3,000 (1.5%) were called active. This is one part of a sample in which actives are shown more often than they occur.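 The calls were made as follows: active = inhibition above about 50% when tested at 10 µM (limit read from the data); inactive = the rest.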

Biological target: Luciferin 4-monooxygenase (Photinus pyralis) (UniProt P08659)
Sequence (P08659 whole entry, looked up): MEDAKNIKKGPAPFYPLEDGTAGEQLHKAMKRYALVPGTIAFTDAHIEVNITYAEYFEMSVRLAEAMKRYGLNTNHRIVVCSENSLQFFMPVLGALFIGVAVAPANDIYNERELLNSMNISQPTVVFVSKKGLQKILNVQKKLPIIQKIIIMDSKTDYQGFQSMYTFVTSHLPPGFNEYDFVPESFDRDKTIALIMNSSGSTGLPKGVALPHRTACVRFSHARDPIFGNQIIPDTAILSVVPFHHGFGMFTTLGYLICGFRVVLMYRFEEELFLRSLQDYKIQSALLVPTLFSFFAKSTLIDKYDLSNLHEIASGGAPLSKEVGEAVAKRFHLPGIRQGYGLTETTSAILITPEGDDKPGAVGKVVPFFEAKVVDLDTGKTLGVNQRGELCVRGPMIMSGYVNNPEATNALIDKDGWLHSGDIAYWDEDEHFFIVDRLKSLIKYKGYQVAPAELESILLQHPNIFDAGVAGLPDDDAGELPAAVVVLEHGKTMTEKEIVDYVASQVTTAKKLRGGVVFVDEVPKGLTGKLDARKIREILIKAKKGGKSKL
Test: firefly luciferase enzyme inhibitors, primary screen, artefact control for luciferase-based inhibitor screens, biochemical, luminescence, ATPLite (AID 1006)
Details: 10 min, at 10 µM, hits give high values

inhibition, active:
O=C(CSC(=S)N1CCOCC1)c1ccccc1 72.6%, CSc1ccccc1-c1nnc(-c2ccc(Cl)cc2)o1 53.8%, CCOc1ccc2nc(C(=O)N3CCCC(C)C3)sc2c1 (stereo not drawn) 56%, N=c1oc2ccccc2cc1C(=O)N/N=C/c1ccccc1 56.7%, Cc1ccsc1C(=O)OCC(=O)c1cc(C)n(CC2CCCO2)c1C (stereo not drawn) 90.3%, c1ccc(-c2noc(-c3cccs3)n2)nc1 71.2%, Cc1ccn(-c2cccc(-n3ccc(C)n3)n2)n1 61.1%, C=CCn1c(C)cc(C2=NNC(=NCC)SC2)c1C 96.5%, O=c1oc2ccccc2cc1-c1cn(-c2ccccc2)c(=S)[nH]1 90.1%, Clc1cccc(N=C2NN=C(c3ccc4c(c3)OCCO4)CS2)c1 51.5%, CC1CN/C(=C\C(=O)c2ccc(Br)cc2)C(=O)N1 (stereo not drawn) 52.4%, Cn1c(-c2ccco2)nc2cc3ccccc3cc21 95.7%, C/C(=N\Nc1nc2ccccc2[nH]1)c1cccs1 73.6%, COc1ccc(/C=N/Nc2nc3ccccc3c(=O)[nH]2)cc1 59.4%, N/C(=N\OC(=O)c1ccc([N+](=O)[O-])cc1)c1ccccn1 91.5%, O=C(CCCN1C(=O)/C(=C/c2ccccc2)SC1=S)Nc1ccc(O)cc1 57.6%, COc1ccc(OCc2cccc(C(=O)N3CCCC3)c2)cc1 52.1%, O=C(O)c1ccc(N/N=C/c2cn(-c3ccccc3)nc2-c2cccs2)cc1 92.2%, Cc1cc(/C=N/NC(=O)c2cccnc2)c(C)n1CC(C)C 63.5%, Cc1cccc(NC(=O)/C=C/c2ccc3c(c2)OCO3)n1 89.3%

inhibition, inactive:
CCc1nnc(NC(=O)c2sc3nc(C)cc(COC)c3c2N)s1 -1.1%, Cc1ccc(N(C(=O)c2sc(C)nc2C)C(C(=O)NC(C)(C)C)c2ccncc2)cc1 (stereo not drawn) -4.2%, CN1CCN(C(=O)N2c3ccccc3CCc3ccccc32)CC1 -4.4%, O=C(COC(=O)c1n[nH]c2ccccc12)NCc1ccccc1 -1.4%, O=C(NCC(O)c1ccc([N+](=O)[O-])cc1)C1CCCCC1 (stereo not drawn) -2.2%, C/C(=N\OC(=O)c1ccccc1)c1c(C)nc2cc(C)ccn12 -3.4%, O=C(O)C1C2CC2CN1C(=O)c1ccc(Cl)cc1Cl (stereo not drawn) -5%, Cc1ccc(-c2cc(C(F)(F)F)n3ncc(C(=O)N4CCCCC4c4cccnc4)c3n2)cc1 (stereo not drawn) -6.3%, CCCCn1c(=O)c(C(C)=O)c(O)c2ccccc21 -1.3%, CCC(C)c1ccc(NC(=S)NCc2ccccn2)cc1 (stereo not drawn) -3.2%, Cc1ccc(CN2C(=O)N/C(=C/c3cc(C)n(-c4ccccn4)c3C)C2=O)cc1 1.2%, COc1cc2c(C(=O)N3CCN(C)CC3)c(CSc3ccccc3)n(C)c2cc1Br -9.2%, COc1ccc2[nH]c(=O)c(-c3noc(-c4ccc(F)cc4)n3)cc2c1 -1.9%, N#Cc1ccc(N2Cc3ccccc3/C2=N/C(=O)Nc2ccc(Cl)cc2)cc1 -4.6%, C=CCN(CC=C)C(=O)CN1C(=O)c2ccccc2C1=O -5%, CCCC(=O)N=c1sc2cccc(F)c2n1C 7%, Cc1cccc(C)c1NC(=O)C1(C)c2cccc[n+]2CC(=O)N1Cc1cccs1 (stereo not drawn) 0.5%, COC(=O)c1ccc(/C=N/OCC(=O)Nc2cc(F)ccc2F)cc1 0%, O=C(O)Cc1sc(-c2ccc(C(=O)O)cc2)nc1-c1ccccc1 -4.9%, CCCCN(CC)CCCNC(=O)c1ccc(CSc2nc3ccncc3[nH]2)cc1 37.9%, COc1cccc(/C=N/NC(=O)c2cccc([N+](=O)[O-])c2)c1OS(=O)(=O)c1ccc(C)cc1 -9.9%, O=C(Cc1ccc(F)cc1)N1CCN=C1SCc1cccc([N+](=O)[O-])c1 -8.2%, CNC(=O)c1cc2c(ccc3ccccc32)oc1=N 7.1%, O=C(CSc1ccc(/C=N/NC(=O)c2cccc(F)c2)o1)Nc1ccccc1 3.7%, Cc1ccc2c(c1)C(c1ccccc1)N(C(=O)c1ccc(S(=O)(=O)N3CCOCC3)cc1)CC(=O)N2 (stereo not drawn) -5.3%, COc1ccc(C(=S)Nc2ccccc2)cc1 8.7%, Cc1ccc(NC(=S)N(Cc2ccco2)C(C)c2cccs2)cc1 (stereo not drawn) 3.7%, COc1ccc(NC(=O)Nc2ccc3nc(C)c(C)nc3c2)cc1 -4.8%, COc1cc(CN2CCNC(=O)C2CC(=O)NCCc2ncccc2C)cc(OC)c1 (stereo not drawn) -1.3%, Cc1ccc(N(C(=O)c2ccc(CN3CCOCC3)o2)C(C(=O)NCCC(C)C)c2cccs2)c(C)c1 (stereo not drawn) -4.1%, O=C(NNC(=S)NC1CCCCC1)c1ccccc1Cl -0.5%, O=C(CSc1nncs1)NC1CCCc2ccccc21 (stereo not drawn) -8.5%, CCOc1ccc(C(CC(=O)O)NC(=O)C23CC4CC(CC(C4)C2)C3)cc1OC (stereo not drawn) -3.9%, CCOC(=O)c1ccc(NC(=O)C2CC(=O)Nc3nc4ccccc4n32)cc1 (stereo not drawn) 0.7%, COc1ccc(C2=NOC(COC(=O)c3ccc4ccccc4n3)C2)cc1 (stereo not drawn) 3.5%, COc1cccc(-c2ccc(SCC(=O)N3CCN(c4ccccc4)CC3)nn2)c1 -6.1%, COc1ccc(/C=N/NC(=O)c2ccncc2)cc1CN1CCCc2ccccc21 -8.3%, CCCn1c(=O)c(-c2ccccc2)c(O)c2ccccc21 0.1%, O=C1NC(c2ccccc2)CCC1(Cl)Cl (stereo not drawn) -1.3%, CCn1c(/C=C/c2ccc([N+](=O)[O-])o2)nc2ccccc2c1=O -6.1%, CC(=O)c1ccc(N2CCN(S(=O)(=O)c3c(C)[nH]c(=O)[nH]c3=O)CC2)cc1 -3%, Cc1cc(C(=O)Cn2cnc3cc([N+](=O)[O-])ccc3c2=O)c(C)n1CC1CCCO1 (stereo not drawn) 1.6%, COc1ccc(NC(=O)CN2C(=O)CSC2=O)cc1 1.6%, Cn1cc([N+](=O)[O-])c(C(=O)Nc2cnn(Cc3ccc(F)cc3)c2)n1 -8.5%, COc1ccc(/C=N/NC(=O)c2ccccc2)cc1OS(=O)(=O)c1ccccc1 -2.1%, c1ccc(CN2CCC(N=C3NN=C(c4ccc5c(c4)OCCO5)CS3)CC2)cc1 -2.4%, CC(=O)c1sc(NC(=O)c2cccc3ccccc23)nc1C -4.9%, COC(=O)C1=C(C)N(C)C(=O)NC1c1ccc([N+](=O)[O-])o1 (stereo not drawn) -8%, O=C(Cc1ccc(Cl)cc1)NCc1nc(-c2ccccc2)no1 -3.2%, CCO[C@H]1OC(C(=O)O)=C[C@@H](C2CCCCC2)[C@@H]1CCCO -12%, CC(=O)Nc1ccc(OCCC[n+]2cccc(C(=O)[O-])c2)cc1 -2.9%, Cc1cc(C2=NNC(=Nc3ccc(S(=O)(=O)N4CCOCC4)cc3)SC2)c(C)n1CC1CCCO1 (stereo not drawn) -3%, C=CCn1c(P(C)(=O)O)nc2ccccc21 -7.9% and -5.5%, COc1cc(OC)c(C2=NOC(C(=O)Nc3c(C)n(C)n(-c4ccccc4)c3=O)C2)cc1Cl (stereo not drawn) -5.5%, COc1cccc(/C(C)=N/Nc2ncc(Cl)cc2Cl)c1 4.4%, CC(C)(C)NC(=O)COC(=O)c1cc(Cl)ccc1[N+](=O)[O-] 1.8%, O=C(NCCOc1ccccc1)c1ccccc1 14.7%, Cc1cc(/C=C(/C#N)C(=O)Nc2ccc(Cl)cc2)c(C)n1-c1cccnc1 -3.9%, COc1cccc(/C=N/Nc2cc(C)nc(-c3ccccc3O)n2)c1O 9.6%, COc1ccc(/C=C/C(=O)N2CCCC2)cc1OC 5.6%, CCOc1ccc2nc(SC(CC)C(=O)Nc3cc(C)on3)sc2c1 (stereo not drawn) -3.8%, O=C(CCNS(=O)(=O)c1ccc(Br)s1)NCc1ccccc1Cl -3.8%, Cn1c(N)cc(-c2ccc(F)cc2)c(C#N)c1=O -3.4%, COc1ccc(-c2cc(C(=O)n3cnc4ccccc43)c3ccccc3n2)cc1 36.7%, Cc1ccc2nc(-c3ccccc3)cc(C(=O)O)c2c1 15.5%, CCC(C)N(C)C1CCN(C(=S)Nc2ccc(OC)cc2)CC1 (stereo not drawn) -0.3%, Cc1ccc(S(=O)(=O)N2CCC(C(=O)NCC3CCCO3)CC2)cc1 (stereo not drawn) -6.3%, CC(=O)c1c(-c2ccccc2)c2ccccc2[nH]c1=O -6.4%, Cc1cccc(NC(=S)N2CCC(O)CC2)c1C -0.2%, O=C1CCCc2c1nc(-c1cccc(Cl)c1)n2O -1.6%, COc1ccc(C(=O)Nc2ccc(S(=O)(=O)NC(C)C)cc2)cc1 -3.1%, Cc1ccc2[nH]c(C(=O)O)c(NC(=O)c3ccccc3[N+](=O)[O-])c2c1 -4.8%, COc1ccccc1C(=O)Oc1ccc(N2C(=O)CCC2=O)cc1 -2.3%, Cc1ccc(-c2nc(-c3cccnc3)sc2CC(=O)Nc2ccc(C)c(Cl)c2)cc1 -1.9%, O=C(Oc1ccc([N+](=O)[O-])cc1)c1ccc(Cl)c(S(=O)(=O)N2CCCCC2)c1 -5.6%, O=c1c2ccccc2nc2n1C1(CCCCC1)Cc1ccccc1-2 -6.3%, Cc1ccc(C(=O)Oc2coc(CSc3nnc(NC(=O)c4cccs4)s3)cc2=O)cc1C -0.1%, Cc1cccc(C)c1-n1c(C)cc(/C=C2\C(=O)NN(c3ccccc3)C2=O)c1C 13.6%
